Data on 40 compounds can be found in PubChem BioAssay (NCATS).

Records with an inconclusive call do not appear. A call without a number means that no potency is given here. Activity calls are given as the source filed them. The call rests on the fitted dose curve; in most records, active means well fitted inhibition curve with a large enough effect; inconclusive means small, poorly fitted or top-dose-only effect; inactive means flat fitted curve, though single readings scatter.

The subject of this assay is MCC-26. The assay can be described thus: qHTS assay to identify novel small-molecules to repurpose for Merkel cell carcinoma treatment (AID 1296009). Further: nearly all actives have a fitted effect of over 60% in size. To be noted: MCC and control cell lines, CellTiter-Glo viability, 72 h; series mostly up to 46 µM. The text has this:
MCC is a rare and aggressive neuroendocrine skin cancer with limited treatment options. Approximately 80% of MCCs have the Merkel cell polyomavirus (MCPyV) DNA integrated into the host genome (virus-positive: VP-MCC) and viral oncogenes drive oncogenesis. The remaining MCCs are virus-negative (VN-MCC) and are caused by UV mutagenesis. To identify novel treatments for VP-MCC and/or VN-MCC we screened three VP-MCC cell lines (WAGA, MKL-1, MKL-2), three VN-MCC cell lines (MCC-13, MCC-26, UISO), and four immortalized, non-transformed control cell lines (HaCaT, HEK293T, CRL7250, NIH-3T3) against ~2,400 compounds in the NCGC Pharmaceutical Collection (NPC) and ~1,900 compounds in the Mechanism Interrogation PlatE (MiPE). Using cell viability as a readout (CellTiter-Glo assay) we found both overlapping and distinct drugs that can be repurposed for the treatment of VP-MCC and VN-MCC.
A high-throughput screen was conducted in 1536-well white flat bottom plates (Corning) on a Kalypsys robotic system. Cell lines WAGA, MKL-1, MKL-2, MCC-13, MCC-26, UISO, HaCaT, HEK293T, CRL7250, and NIH-3T3 were screened against 2 small molecule annotated drug libraries NPC and MIPE in dose response (8 and 11 pt. respectively) measuring cell viability after 72 hours of incubation. […] A 1,536 pintool (Kalypsys) was used to transfer 23 nL of compound in DMSO to the 1,536-well assay plates. After 72 hr incubation at 37 degree celsius, 2.5 uL of CellTiter-Glo (Promega) was dispensed into each well using a BiorapTR. Plates were incubated at room temperature for 10 min, transferred to a ViewLux (PerkinElmer) and the luminescence was recorded using an exposure time of 2 seconds. Relative luminescence units (RLUs) were normalized to in-plate controls (no cells as a positive (cytotoxicity) control, DMSO as negative control) and the normalized data was processed using NCATS in-house software.
Take `CC/C=C(\C(=O)N[C@@H]1C(=O)N2C(C(=O)OCOC(=O)C(C)(C)C)=C(COC(N)=O)CS[C@H]12)c1csc(N)n1`: the Potency result was “inactive”.
The same measure for `CC(C)(O)c1ccccc1CC[C@@H](SCC1(CC(=O)O)CC1)c1cccc(/C=C/c2ccc3ccc(Cl)cc3n2)c1`: “inactive”.
For the compound `CN1CCOC(c2ccccc2)c2ccccc2C1` (stereo not given), the Potency entry is “inactive”.
Then `OCC(O)CN1CCN(c2ccccc2)CC1` (stereo not given), with “inactive”; and `O=C(O)c1ccccc1-c1ccc(C(F)(F)F)cc1`, with “inactive”.
As for `CN(C)CCOC(C)(c1ccccc1)c1ccccn1` (stereo not given), the Potency result is “inactive”.
On to `CNCCCC1c2ccccc2C=Cc2ccccc21`, for which the Potency entry is “inactive”.
Then `CCCn1cnc2c1c(=O)n(CCCCC(C)=O)c(=O)n2C`, with “inactive”.
Then `C[C@@H](O)[C@H](N)C(=O)O`, with “inactive”; and `CCOC(=O)c1ccc(O)cc1`, with “inactive”; and `COc1ccc2cc1Oc1cc3c(cc1OC)CC[N+](C)(C)[C@H]3Cc1ccc(cc1)Oc1c(OC)c(OC)cc3c1[C@@H](C2)[N+](C)(C)CC3`, with “inactive”.
The same measure for `Nc1nc2c(ncn2CCC(CO)CO)c(=O)[nH]1`: “inactive”.
Regarding `[O-][n+]1cccc(CO)c1`, the Potency entry is “inactive”.
On to `COc1ccc(Cl)cc1C(=O)NCCc1ccc(S(=O)(=O)NC(=O)NC2CCCCC2)cc1`, for which the Potency entry was “inactive”.
Then `CCOC(CN1CCN(CC(C)C(=O)c2ccccc2)CC1)c1ccccc1` (stereo not given), with “inactive”; and `CC12CCC(CC1)C(C)(C)O2`, with “inactive”.
The same measure for `CC1=C(CC(=O)O)c2cc(F)ccc2/C1=C\c1ccc(S(C)(=O)=O)cc1`: “inactive”; for `Nc1ccc(S(=O)(=O)NC(=O)c2ccccc2)cc1`: “inactive”; for `N[C@@H](CSCCCO)C(=O)O`: “inactive”.
Regarding `Cc1cc2c(cc1S(N)(=O)=O)S(=O)(=O)CCC2`, the Potency result is “inactive”.
Then `CC(C(O)c1ccc(O)cc1)N1CCC(Cc2ccccc2)CC1` (stereo not given), with “inactive”; and `C[C@@H]1C[C@H]2[C@@H]3C[C@H](F)C4=CC(=O)C=C[C@]4(C)[C@@]3(F)[C@@H](O)C[C@]2(C)[C@@]1(O)C(=O)CO`, with “inactive”; and `c1ccc(CN(CC2=NCCN2)c2ccccc2)cc1`, with “inactive”.
For the compound `CCOC(=O)[C@H](CCc1ccccc1)N[C@@H](C)C(=O)N1C(=O)N(C)C[C@H]1C(=O)O`, the Potency result is “inactive”.
Then `O=Cc1ccccc1C=O`, with “inactive”.
In the case of `CN1CCC[C@@H]1Cc1c[nH]c2ccc(CCS(=O)(=O)c3ccccc3)cc12`, the Potency entry was “inactive”.
The same measure for `Cc1cc2nc3c(=O)[nH]c(=O)nc-3n(C[C@H](O)[C@H](O)[C@H](O)CO)c2cc1C`: “inactive”; for `O=C1NS(=O)(=O)c2ccccc21`: “inactive”; for `O=C1N=C(O)CN1/N=C/c1ccc(-c2ccc([N+](=O)[O-])cc2)o1`: “inactive”.
On to `CC(C)C(=O)c1c(C(C)C)nn2ccccc12`, for which the Potency result is “inactive”.
In the case of `CNC(=O)Oc1ccc2c(c1)[C@]1(C)CCN(C)[C@@H]1N2C`, the Potency result is “inactive”.
As to `CC[C@@]1(c2ccccc2)NC(=O)N(C)C1=O`, the Potency entry is “inactive”.
Then `O=C(O)CN1C(=O)c2cccc3cccc(c23)C1=O`, with “inactive”.
The same measure for `CN(N=O)C(=O)N[C@@H]1[C@@H](O)[C@H](O)[C@@H](CO)O[C@@H]1O`: “inactive”; for `O=c1cc[nH]c(=O)[nH]1`: “inactive”; for `O=C1Nc2ccc(Cl)cc2[C@@](C#CC2CC2)(C(F)(F)F)O1`: “inactive”.
In the case of `O=C(O)CC(O)C(=O)O` (stereo not given), the Potency result was “inactive”.
As for `CN1[C@@H]2CC(OC(=O)[C@H](CO)c3ccccc3)C[C@H]1[C@@H]1O[C@@H]12` (stereo not given in full), the Potency result was “inactive”.
As for `CC(CN1c2ccccc2Sc2ccccc21)N(C)C` (stereo not given), the Potency result is “inactive”.
For `Cc1c(Cl)cccc1Nc1ccccc1C(=O)O`, the Potency entry was “inactive”.
